Screening results: PubChem, several laboratories
Sampled rows, rich in hits. Any-hit rate of the full collection: about 2.5%.
UBC9 SUMO inh: inhibitors of in vitro SUMOylation cascade, primary screen, biochemical, HTRF, uHTS | HTRF SUMOylation assay, SAE1/SAE2 + UBC9 | inhibition, % at 35 µM | 290,000 compounds, 0.36% hits | AID 2006, 2009; in the data active means inhibition above about 50%, passing the limit was not always enough; inconclusive means no clear call, values can overlap the other calls
PfM18AAP inh-1: PfM18AAP inhibitors, malaria aminopeptidase, primary screen, biochemical, QFRET, recombinant enzyme; M18 aspartyl aminopeptidase (Plasmodium falciparum 3D7); H-Glu-NHMec fluorogenic cleavage; inhibition, % at 7.35 µM; 290,000 compounds, 1.2% hits;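 active means inhibition above the campaign mean inhibition over all tested compounds plus 3 SD, cut at about 28% in these data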;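 further: 0% = plate median of test compound wells and 100% = 2 mM ZnCl2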
PHOSPHO1 block: PubChem AID 1565. 290,000 compounds, 1.1% hits. recombinant PHOSPHO1, absorbance phosphatase assay. Phosphoethanolamine/phosphocholine phosphatase (Homo sapiens), Q8TCT1. inhibition, % at 13.3 µM; in the data active means inhibition above about 60%
HDAC3 inh: HDAC3 deacetylase inhibitors, primary screen, biochemical, fluorescence, cell-free homogeneous; recombinant HDAC3, fluorogenic peptide/trypsin coupled; 320,000 compounds, 0.15% hits; inhibition, % at 8.3 µM; Histone deacetylase 3 (Homo sapiens), O15379; in the data active means inhibition above about 26%, passing the limit was not always enough; inconclusive means no clear call, values can overlap the other calls
G6PDH CS: L. mesenteroides G6PDH inhibitors, counter-screen for G6PDH-coupled screening assays, biochemical, Leuconostoc mesenteroides enzyme. glucose-6-phosphate dehydrogenase [Leuconostoc mesenteroides]. Purified L. mesenteroides G6PDH, diaphorase/resazurin coupled fluorescence, 45 min. inhibition, % at 5 µM. 200,000 compounds, 0.12% hits. AID 1020, 2008; in the data active means inhibition above about 50%
p97 inhibitor: inhibitors of human p97 ATPase, primary screen, biochemical | Transitional endoplasmic reticulum ATPase (Homo sapiens), P55072 | recombinant p97 ATPase, Kinase-Glo ATP luminescence, 3 h | inhibition, % at 8 µM | 220,000 compounds, 0.42% hits | AID 1481, 2009; in the data active means inhibition above about 15%;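 further: 0% = DMSO vehicle and 100% = wells lacking enzyme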
PfM18AAP inh-2: PfM18AAP inhibitors, malaria aminopeptidase, confirmation, biochemical, QFRET, recombinant enzyme, triplicate | shares compounds with PfM18AAP inh-1 | H-Glu-NHMec fluorogenic cleavage | inhibition, % at 7.35 µM | 2,400 compounds, 28% hits | AID 2170, 2009;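 active means mean inhibition over replicate wells above the hit cutoff set for the earlier primary screen, cut at about 29% in these data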;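 further: 0% = median of test compound wells and 100% = 2 mM ZnCl2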
CTSL1 counter: cathepsin L1 inhibitors, retest, confirmation, counter-screen for PFM18AAP inhibitor project, biochemical, QFRET, triplicate; shares compounds with PfM18AAP inh-1; purified cathepsin L1, Z-Leu-Arg-MCA fluorescence; inhibition, % at 5.96 µM; 2,400 tested, under 10 active; AID 2178, 2009;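 active means average inhibition across replicates above the hit cutoff set in the earlier primary screen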;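 further: 0% = median of test compound wells and 100% = Z-Phe-Ala-diazomethylketone 1 µM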
The depositor's hits bear a star; u = inconclusive; x = no result given.

SMILES	UBC9 SUMO inh	PfM18AAP inh-1	PHOSPHO1 block	HDAC3 inh	G6PDH CS	p97 inhibitor	PfM18AAP inh-2	CTSL1 counter
COC(=O)C1=C(c2ccc(OC(F)(F)F)cc2)C[C@@H]2CC[C@H]1N2C(=O)NC(C)C	x	x	x	5.7	x	x	x	x
CCN(CC)C(=O)Cn1cc(/C=C2\C(=O)NC(=O)N(c3ccccc3F)C2=O)c2ccccc21	-13.0	34.8*	x	1.1	x	x	-6.9	-4.9
COc1ccc(NC(=O)C2C3CCC(O3)C2C(=O)O)c(OC)c1 (stereo not given)	14.1	2.3	29.1	-4.1	x	x	x	x
O=C1NC(=O)C(=Cc2ccc(-c3ccc(S(=O)(=O)N4CCOCC4)cc3)o2)C(=O)N1	12.9	-3.9	25.4	-2.2	x	x	x	x
CN(C)C1C(=O)C(C(N)=O)=C(O)C2(O)C(=O)C3=C(O)c4c(O)cccc4C(C)(O)C3C(O)C12 (stereo not given)	31.6	55.6*	-5.6	4.5	x	x	-21.3	0.8
O=C1NC(=O)C(=Cc2ccc(-c3ccc(F)cc3O)o2)C(=O)N1	7.0	50.7*	-36.6	4.8	x	x	58.3*	0.3
CCN1C(=O)NC(=O)/C(=C\c2cn(CC(=O)N3CCCCC3C)c3ccccc23)C1=O (stereo not given)	7.2	16.4	37.7	-6.5	x	x	x	x
CC(C)(C)C(=O)O[C@H]1CC[C@@]2(C)C(=CC(=O)C3C2CC[C@]2(C)C(=O)[C@@H](F)CC32)C1 (stereo not given in full)	x	x	x	-6.9	x	x	x	x
C/C(CC(c1ccccc1)c1c(O)c2ccccc2oc1=O)=N\Nc1ccc([N+](=O)[O-])cc1[N+](=O)[O-] (stereo not given)	4.9	35.8*	32.1	5.3	x	2.5	-28.0	-1.2
COC(=O)C1=C(c2cccc(OCc3ccccc3)c2)C[C@@H]2CC[C@H]1N2C(=O)NCc1cc(C)oc1C(F)(F)F	x	x	x	-1.9	x	x	x	x
CCN(CC)c1ccc(/C=N/c2sc3c(c2C#N)C2CCN3CC2)c(O)c1	5.7	32.0*	-4.0	3.4	-23.2	2.4	-37.0	-0.3
O=C1NC(=O)C(=Cc2ccc(-c3ccc(Cl)cc3)o2)C(=O)N1	2.9	32.9*	20.2	-0.1	x	x	18.7	-4.0
C[N+]1(C)[C@@H]2CC[C@H]1CC(OC(=O)[C@@H](CO)c1ccccc1)C2 (stereo not given in full)	13.6	44.0*	23.3	u	x	x	32.9*	-1.7
O=c1c2ccccc2nc(-c2ccccc2)n1-c1ccccc1	-5.6	6.2	36.2	-1.0	x	-3.3	x	x
CC(C)(C)c1ccc(O)c(N=Cc2c(O)ccc3ccccc23)c1	9.5	88.9*	x	-1.4	x	x	44.7*	3.0
O=c1oc2ccccc2c(O)c1C(c1ccc([N+](=O)[O-])cc1)c1c(O)c2ccccc2oc1=O	36.1	14.3	11.2	x	3.5	1.6	x	x
C[C@]12CC[C@H](O)C[C@H]1CC[C@@H]1[C@@H]2C[C@@H](O)[C@]2(C)[C@@H](C3=CC(=O)OC3)CC[C@]12O	x	x	x	-2.4	x	x	x	x
COC(=O)C1=C(c2ccc(OCc3ccccc3)cc2)C[C@@H]2CC[C@H]1N2C(=O)NCc1ccc([N+](=O)[O-])cc1	x	x	x	7.3	x	x	x	x
Cn1cc(/C=C2\C(=O)NC(=O)N(c3ccccc3)C2=O)c2ccccc21	19.1	35.2*	39.4	-0.5	x	x	38.6*	1.1
N/C(=N\[N+](=O)[O-])N1CCN(C(=O)Oc2ccccc2)CC1	2.8	-2.2	28.0	-8.8	x	x	x	x
COC(=O)C(O)(c1ccc(N=Cc2ccccc2O)c(C)c1)C(F)(F)F (stereo not given)	2.1	3.0	7.4	-0.2	10.0	5.4	x	x
COC1=CC(=O)O[C@@H](/C=C/c2ccccc2)C1	x	x	x	3.5	x	x	x	x
Cc1c2cnn(CC(=O)N3CCC4(CC3)OCCO4)c(=O)c2c(C)n1Cc1ccccc1Cl	-7.9	2.4	29.0	-1.6	x	x	x	x
O=C(CN1CCN(C(=O)COc2cccc(F)c2)CC1)Nc1ccc(Cl)c(C(F)(F)F)c1	x	x	x	12.0	x	x	x	x
CCN1CCN(C(=O)COc2ccc3oc4c(c3c2)CCCC4)CC1	x	x	x	-0.6	x	x	x	x
SMILES	UBC9 SUMO inh	PfM18AAP inh-1	PHOSPHO1 block	HDAC3 inh	G6PDH CS	p97 inhibitor	PfM18AAP inh-2	CTSL1 counter
C=CCn1cc(C=C2C(=O)NC(=O)NC2=O)c2ccccc21	-6.5	53.8*	39.9	-0.7	x	x	33.5*	-5.1
COc1cc(/C=C2\C(=O)NC(=O)N(c3ccccc3)C2=O)cc(OC)c1O	-5.5	35.6*	21.7	1.2	47.8	4.5	-38.7	5.7
CCc1ccc(N2C(=O)NC(=O)/C(=C\c3cc(C)n(-c4cc(C(=O)O)cc(C(=O)O)c4)c3C)C2=O)cc1	10.0	32.2*	10.6	1.6	x	x	-21.8	-1.3
COc1ccccc1-n1c(O)c(/C=C2\C=Nc3ccccc32)c(=O)[nH]c1=O	-3.4	40.2*	35.7	2.5	x	x	42.8*	-8.7
C[N+]1(C)C2CC[C@H]1CC(OC(=O)C(CO)c1ccccc1)C2 (stereo not given in full)	x	x	x	-2.4	x	x	x	x
Cc1cccc(N=Nc2ccc(N(C)C)cc2)c1	-5.0	-7.1	-32.3	7.4	x	x	x	x
Oc1ccc(CC2CC3CCN2CC3)cc1O (stereo not given)	17.7	57.1*	6.3	1.4	40.1	1.4	27.5	-3.9
CN1CCN2c3ccc(N)cc3CC3(C(=O)NC(=O)NC3=O)C2C1 (stereo not given)	78.9*	43.7*	17.7	x	x	-3.6	-44.6	1.9
O=c1c2ccccc2[se]n1-c1ccccc1	-13.9	93.6*	89.2*	x	11.4	0.7	96.5*	-1.9
O=C(O)Cn1cc(/C=C2\C(=O)NC(=O)N(c3ccc(Cl)cc3)C2=O)c2ccccc21	7.0	25.8	x	15.2	x	x	x	x
COc1cc(/C=C/c2nc3ccccc3c(=O)n2-c2ccc(O)cc2)ccc1O	-3.6	12.6	28.6	1.5	x	x	x	x
COc1cc2c(cc1/C=C/[N+](=O)[O-])OCO2	22.0	38.4*	-10.1	x	13.9	-1.0	17.2	0.6
COc1ccc(-n2c(/C=C/c3ccc(O)c(O)c3)nc3ccccc3c2=O)cc1	-11.9	62.7*	20.3	-3.9	x	x	45.3*	0.9
